# Measurements reported in PubChem BioAssay AID1745849 (National Center for Advancing Translational Sciences (NCATS), 2022).
# About 320 (15%) of roughly 2,100 compounds were called active. Another 52% or so got no clear call; they are omitted. Some of the results follow. Values without a mark were called inactive. Calls follow the shape of the dose curve; as a rule, active = well fitted cell-killing curve with a large enough effect; inconclusive = small, poorly fitted or top-dose-only effect, or effect the other way; inactive = flat fitted curve, though single readings scatter.
# Test: Viability Counterscreen for CMV-Luciferase Assay of Inhibitors of ATXN expression; also: nearly all actives have a fitted effect of over 55% in size
# Details: HEK-293 CMV-luciferase cells viability, protease fluorescence, 24 h; activity change, negative = cytotoxicity: at the top concentration
# Excerpt: PI: Daniel Scoles Ph.D. University of Utah School of Medicine, Salt Lake City, Utah MLPCN Grant: NS073009 Spinocerebellar ataxia type 2 (SCA2) is a multisystem neurodegenerative disease caused by a dominantly acting mutation leading to expansion of a polyQ domain in the ataxin-2 protein (ATXN2). SCA2 patients develop progressive ataxia and later lose function in other neuronal systems. Prominent parkinsonian signs develop in some patients. Like many neurodegenerative disorders, no symptomatic or disease-modifying treatments are known. The primary objective of the proposed research is to identify compounds inhibiting ATXN2 expression and to test them for efficacy in SCA2 mouse models. We have developed a cell-based assay paired with an in vivo mouse model using identical luciferase expression constructs. This approach takes advantage of an ATXN2-luciferase transgene, with the luciferase gene flanked by the upstream and downstream portions of the ATXN2 gene. Here we describe a 5-7 dose quantitative high thoroughput screen (qHTS) for compounds lowering ATXN2 expression. We screened the NIH Molecular Libraries Small Molecule Repository (MLSMR) and NCGC's mechanistically annotated (MIPE) and drug repurposing (NPC) collections of compounds for lowering expression of an ATXN2-luciferase reporter in HEK-293 cells. The assay is a multiplexed cell viability assay to ensure target reduction in the absence of cytotoxicity. Secondary qHTS assays included a CMV-luciferase reporter expressed in HEK-293 cells as well as a biochemical assay using recombinant luciferase to detect inhibitors of the reporter enzyme. Compounds that inhibit ATXN2 expression but is not cytotoxic were selected for confirmatory and secondary screens.
# PROTOCOL TABLE (as described by Inglese J, Shamu CE and Guy RK. 2007) SEQUENCE No. (e.g., 1, 2, 3, etc.); […] (e.g., Cells, Incubation, Reagent, etc.); VALUE; DESCRIPTION. 1; Cells; 4 uL; white, solid bottom, 1536-well Greiner assay plate. 2; Incubation; 2 hr; 37 degree C in 5% humidified CO2. 3; Compounds; 23 nL; Kalypsis pintool (Wako USA) equipped with a 1536-well pin head. 4; Incubation; 24 hr; 37 degree C in 5% humidfified CO2. 5; Reagent; 1 uL; Gly-Phe-7-Amino-4-trifluoromethylcoumarin. 6; Incubation; 30 min; 37 degree C in 5% humidfified CO2. 7; Detection; Fluorescence; Viewlux plate reader (PerkinElmer). 8; Reagent; 3 uL; SteadyGlo luciferase solution (Promega). 9; Incubation; 5 min; room temperature. 10; Detection; Luminescence; ViewLux plate reader (PerkinElmer). NOTES (numbers refer to Sequence numbers above) 1. HEK-293 cells expressing CMV-luciferase reporter (designated as SC cells) were suspended in phenol-red free DMEM and dispensed in assay plates using a Multidrop Combi dispenser (Thermo Fisher Scientific). 2. Assay plates were incubated. Evaporation was prevented by covering assay plates with metal lids containing holes to allow gas diffusion. 3. Compounds were added in a dose response manner with the final concentrations of 57, 11.4, 2.28, 0.46, 0.091, 0.018, 0.0037 uM. Vehicle-only plates, with DMSO being pin-transferred to columns 5-48, were inserted uniformly at the beginning and the end of each library to monitor and record any shifts in assay performance. 5. 125 uM Gly-Phe-7-Amino-4-trifluoromethylcoumarin (MP Biomedicals) working concentration was used at a final concentration of 25 uM. 7. To assess cell viability; the assay plates were read using the ViewLux high-throughput CCD imager (PerkinElmer), wherein single end-point fluorescence measurement was acquired (excitation 405/10; emission 540/25 nm). 8. Detection reagent SteadyGlo Luciferase (Promega) was added to the assay plate. 10. Luminescence is then measured on the ViewLux imager equipped with a clear emission filter using a 2 sec exposure. […]
# % is scaled to controls: 0 for no effect and ±100 for the full control effect; potency is read from the fitted curve at half-maximal effect.
SMILES,"activity change, negative = cytotoxicity",Potency
O=C(Nc1nc(-c2ccccn2)cs1)c1cc(Cl)ccc1[N+](=O)[O-],–,3.16 µM (active)
CCN(CC)c1nc(-c2ccccn2)nc(-c2ccccc2)c1C#N,–,5.62 µM (active)
CC1(C(=O)NC2CCN(Cc3ccccc3)CC2)CCN1Cc1ccc2ccccc2c1 (configuration not stated),-17.7%,–
COc1cccc(-c2sc3ccccc3c2-c2ccc(OCCN3CCCC3)cc2)c1,-4.65%,–
O=C(NCC(=O)N1CC(O)CC1C(=O)N1CCCC1C(=O)OCc1ccccc1)OCc1ccccc1 (configuration not stated),-1.71%,–
CC[n+]1c(/C=C/c2c[nH]c3ccccc23)ccc2cc(C)ccc21,–,12.6 µM (active)
COc1cccc(NC(=O)/C=C/c2ccc(S(=O)(=O)N3CCOCC3)cc2)c1,-4.39% [at 57.5 µM],–
CCc1cc(-c2[nH]ncc2-c2ccc(OC)cc2)c(O)cc1O,-18.3%,–
Cc1ccccc1C(=O)/C(C#N)=N/Nc1c(C)n(C)n(-c2ccccc2)c1=O,–,10 µM (active)
CCC(=O)NC(C)c1cc(Cl)c2cccnc2c1O (configuration not stated),-22%,–
O=[N+]([O-])c1ccc(NC(c2ccccc2)c2ccc3cccnc3c2O)cc1 (configuration not stated),–,11.2 µM (active)
Cc1ccc(CN2CC(C(=O)Nc3ncc(C)s3)CC2=O)cc1 (configuration not stated),-23.1%,–
COc1ccc(/C=N/Nc2cc(N3CCCC3)nc(N3CCCC3)n2)cc1,–,2.82 µM (active)
Cc1ccn2c(Nc3ccccc3C)c(-c3ccccn3)nc2c1,–,8.91 µM (active)
CN1C2CCC1/C(=C\c1ccccc1)C(=O)/C2=C\c1ccccc1,–,10 µM (active)
O=C(c1c(F)cccc1F)N1CCCC(c2nc(-c3ccc(Cl)cc3)no2)C1 (configuration not stated),-6.28% [at 57.5 µM],–
Cc1cc(OCC(=O)NC(C)c2ccccc2)ccc1[N+](=O)[O-] (configuration not stated),1.14%,–
Cc1cc(C)c(S(=O)(=O)/N=C2\C=C(Nc3ccc(C(=O)O)cc3)C(=O)c3ccccc32)c(C)c1,–,2 µM (active)
Cc1cc(Br)ccc1NC(=O)c1cnc(N2CCN(c3ccccn3)CC2)c2ccccc12,-2.71%,–
CCn1c(C)cc(C(=O)COC(=O)c2ccccc2[N+](=O)[O-])c1C,-4.45% [at 57.5 µM],–
CCOC(=O)c1c(NC(=O)COC(=O)c2ccccc2NC)sc(C(=O)N(C)C)c1C,-3.31%,–
C=CCc1cccc(/C=N/NC(=O)CCCNc2ccc(C)cc2)c1O,–,20 µM (active)
N#Cc1c(NCCN)nc(-c2ccco2)c2c1CCCC2,-25.6% [at 57.5 µM],–
CCOC(=O)c1c(C)nn(-c2ccc(NC(=O)/C=C/C(=O)O)cc2)c1C,-16.6% [at 57.5 µM],–

SMILES,"activity change, negative = cytotoxicity",Potency
Cc1cc(NCc2ccccn2)n2nc(C)c(-c3ccc(Cl)cc3)c2n1,–,20 µM (active)
Nc1ccc2c(c1)OC1(CCCC1)O2,-18%,–
CC(C)C[C@H](N)c1cn([C@@H](CCCCN)C(=O)N2CCNCC2)nn1,6.2%,–
c1ccc(Nc2nc(N3CCCCC3)nc(N3CCNCC3)n2)cc1,3.96% [at 57.5 µM],–
CCN(CC)c1ccc(C(=O)N/N=C/c2ccccc2OC(F)F)cc1,-26.8%,–
O=[N+]([O-])c1cc(Cl)c(O)c2ncccc12,–,11.2 µM (active)
Cc1c(CC(=O)NCCCC(=O)O)c(=O)oc2cc3c(cc12)CCC(C)(C)O3,-7.11% [at 57.5 µM],–
CCCn1ncc(CN2CCC(C(=O)Nc3cccc(-c4cccc(F)c4)c3)CC2)c1C,-27.1% [at 57.5 µM],–
Cc1cc(N/N=C/c2ccccc2[N+](=O)[O-])nc(-n2nc(C)cc2C)n1,–,12.6 µM (active)
C=CCNc1oc(-c2ccc(Cl)cc2)nc1C#N,15.1% [at 57.5 µM],–
S=C(NCc1ccc(Cl)cc1Cl)NC1CCCCC1,-26.8%,–
O=S(=O)([N-]c1nc2ccccc2nc1-[n+]1ccc(Cc2ccccc2)cc1)c1ccc(Br)s1,–,3.55 µM (active)
CN(C)c1nc(N/N=C/c2c[nH]c3ccccc23)nc(N2CCOCC2)n1,0.442%,–
Nc1ncn([C@@H]2O[C@H](CO)[C@@H](O)[C@H]2O)c(=O)n1,–,6.31 µM (active)
COc1cccc(S(=O)(=O)NCc2ccc(C(=O)Nc3cccc(Cl)c3)cc2)c1,–,15.8 µM (active)
O=C(CNC(=O)c1ccco1)N/N=C/c1cc(Br)ccc1O,-12.2% [at 57.5 µM],–
CC(=O)N1CCN(c2ccc(Oc3ccc([N+](=O)[O-])c(C(F)(F)F)c3)cc2)CC1,-28.6% [at 57.5 µM],–
CCOC(=O)c1cnc2ccc(OC)cc2c1Nc1ccc(N2CCN(C)CC2)cc1,-29.6% [at 57.5 µM],–
CCc1nc2c(OCCOc3ccc(F)cc3)cccn2c1N(C=O)Cc1ccc(OC)cc1,-21.2% [at 57.5 µM],–
c1ccc(-c2cc3c(N4CCN(c5ccccc5)CC4)ncnc3s2)cc1,-24.3% [at 57.5 µM],–
C/C(=N\NC(=O)c1ccc(CN2CCc3ccccc3C2)cc1)c1ccccc1O,-23.2%,–
CCN1C(=O)C(CC(=O)Nc2ccc(OC)cc2)N(CCc2ccc(F)cc2)C1=S (configuration not stated),-29.9%,–
O=C(Nc1nc(NC(=O)c2ccco2)n(-c2ccccc2)n1)c1ccccc1,–,12.6 µM (active)
